PLK1 PBD block: qHTS for Inhibitors of PLK1-PDB (polo-like kinase 1 - polo-box domain): Primary Screen | Serine/threonine-protein kinase PLK1 (Homo sapiens), P53350 | Plk1 PBD binding of FITC phosphopeptide, fluorescence polarization | Potency, µM, inactives show max response, negative = inhibition, most hits filed as inhibitors | actives 2.8% (n = 360,000) | AID 720504, 2013; further: potency means the concentration at half of the fitted maximal effect; series mostly up to about 57 µM; on the % scale 0 is the no-effect control and ±100 the full control effect; nearly all actives have a fitted effect of over 65% in size
Target sequence (P53350 whole entry, looked up, the tested form may be a part): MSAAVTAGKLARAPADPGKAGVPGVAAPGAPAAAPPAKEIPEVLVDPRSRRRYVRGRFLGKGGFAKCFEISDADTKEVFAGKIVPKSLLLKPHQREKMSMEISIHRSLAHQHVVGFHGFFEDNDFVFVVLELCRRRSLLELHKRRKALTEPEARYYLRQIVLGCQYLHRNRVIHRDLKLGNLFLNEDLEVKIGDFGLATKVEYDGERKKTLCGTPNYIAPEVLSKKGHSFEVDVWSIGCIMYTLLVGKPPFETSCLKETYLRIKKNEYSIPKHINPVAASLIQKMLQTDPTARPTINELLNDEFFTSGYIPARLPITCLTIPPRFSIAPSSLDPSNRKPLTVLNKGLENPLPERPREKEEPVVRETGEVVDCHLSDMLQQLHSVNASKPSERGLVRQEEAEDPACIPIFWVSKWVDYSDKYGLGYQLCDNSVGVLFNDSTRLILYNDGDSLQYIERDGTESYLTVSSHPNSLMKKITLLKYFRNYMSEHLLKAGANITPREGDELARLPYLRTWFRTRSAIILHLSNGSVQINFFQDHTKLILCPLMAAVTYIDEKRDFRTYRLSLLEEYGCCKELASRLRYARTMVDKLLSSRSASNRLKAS
VDR inh: Inhibitors of the vitamin D receptor (VDR): qHTS. VDR-SRC2-3 peptide fluorescence polarization, 2 h. Potency, µM, without a hit: max response, negative = inhibition, hits mostly inhibitors. actives 0.93% (n = 400,000). AID 504847, 2011; further: potency means the concentration at half of the fitted maximal effect; on the % scale 0 is the no-effect control and ±100 the full control effect
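Measured by FP: displacement of SRC2-3 coactivator peptide from VDR by library compounds, following a two-hour ambient incubation.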
CBFb-RUNX1 inh: qHTS Assay for Compounds Blocking the Interaction Between CBF-beta and RUNX1 for the Treatment of Acute Myeloid Leukemia. Runt-related transcription factor 1 (Homo sapiens) + Core-binding factor subunit beta …. 230,000 tested, under 10 active. Potency, µM (series often up to 59.8 µM), for the others: at the top dose activity, negative = inhibition, usual class: inhibitors. AlphaScreen CBFb-His/RUNX1-biotin binding, biochemical; further: % of control where 0% means no effect
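Read-out: AlphaScreen. Format: His-CBF-beta with biotinylated RUNX1 (30 nM each) preincubated 20 min, compound 15 min, Ni-chelate plus streptavidin beads 90 min; room temperature throughout.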
KCNH2 3.1 inh: qHTS for Inhibitors of KCHN2 3.1: Mutant qHTS | activity change, % (tested at about 1.8 µM) | U2OS KCNH2 3.1, thallium flux FluxOr; stronger effect = lower value | AID 720553, 2013 | actives 0.95% (n = 340,000) | Potassium voltage-gated channel subfamily H member 2, brain isoform KCNH2 3.1 (human);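 active means maximum activity change below -70%; inconclusive means maximum activity change from -70% to -50%; inactive means maximum activity change above -50%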;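 further: thallium influx rate constant from kinetic fluorescence after stimulation buffer; on the % scale 0 is the no-effect control and ±100 the full control effect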
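FluxOr-based Tl+ influx in U2OS cells transduced with KCNH2 3.1 virus; rate constants normalized to DMSO controls.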
hERG WT inh: qHTS for Inhibitors of KCHN2 3.1: Wildtype qHTS; activity change, % at 1.84 µM; AID 720551, 2013; actives 0.37% (n = 340,000); Voltage-gated inwardly rectifying potassium channel KCNH2 (Homo sapiens), Q12809; U2OS, BacMam KCNH2, thallium flux FluxOr; stronger effect = lower value;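 active means maximum activity change below -70%; inconclusive means maximum activity change between -70% and -50%; inactive means maximum activity change above -50%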; further: on the % scale 0 is the no-effect control and ±100 the full control effect
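U2OS cells transduced with wild-type KCNH2 virus are loaded with FluxOr dye for 45 min, and thallium flux is measured in kinetic reads before and after stimulation buffer. Rate constants are normalized to DMSO controls.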
MBNL1 CUG block: qHTS Assay for Inhibitors of MBNL1-poly(CUG) RNA binding; TR-FRET MBNL1-His/biotin-(CUG)12 binding, 665/545 ratio; AID 2675, 2010; Potency, µM (top dose mostly 57.5 µM), without a hit: top-dose activity change, negative = inhibition, hits mostly inhibitors; actives 0.036% (n = 280,000); Muscleblind-like protein 1 (Homo sapiens), Q9NR56; active means well fitted inhibition curve with a large enough effect in the signal ratio, with a control signal flat, not every such curve was filed as active; inconclusive means small, poorly fitted or top-dose-only effect, or effect the other way, or a change in a side signal; inactive means no such curve, though single readings can be large or run the other way; the % refers to the signal ratio; further: potency means the concentration at half of the fitted maximal effect; on the % scale 0 is the no-effect control and ±100 the full control effect
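Inhibition of protein-RNA binding appears as loss of TR-FRET between terbium anti-His antibody on MBNL1-His and streptavidin-XL665 on biotin-(CUG)12. Activity is normalized to buffer-only and uninhibited-complex controls.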
An asterisk follows results filed as active; ? = inconclusive; . = not tested or not shown; ! = not confirmed by another sample; [ ] = dose if it differs, or a comment. A selection: hits, their analogues and other compounds. The true share with any hit is near 3.8%. Unless noted, the call rests on the fitted dose curve; in most records, active means well fitted curve in the direction sought with a large enough effect; inconclusive means small, poorly fitted or top-dose-only effect, or another doubt; inactive means no such curve, though single readings can be large; an effect the other way counts as inactive or inconclusive.

SMILES	PLK1 PBD block	VDR inh	CBFb-RUNX1 inh	KCNH2 3.1 inh	hERG WT inh	MBNL1 CUG block
OCCC1CN(Cc2cccn2-c2ccccn2)CCN1C1CCCC1 (centres undefined)	-12.0%	-1.4%	-0.5%	-0.4	42.4	-2.1%
CCC(=O)C1=C(c2ccc(OC)c(OC)c2)N(C(=O)CC)n2c(CC)nnc2S1	.	8.8%	.	.	.	.
COc1ccc(OC)c(C(=O)NC(CC(N)=O)c2ccc(NC(C)C)c([N+](=O)[O-])c2)c1 (centres undefined)	0.8%	-4.4%	.	24.3	6.1	?
CN(C)c1ccc(N/C=C/C(=O)c2ccco2)cc1	0.9%	89.1µM*	-12.8%	1.1	-1.6	?
CCN(C(=O)c1cc(S(=O)(=O)N2CCc3ccccc32)cn1C)c1cccc(C)c1	.	3.3%	.	.	.	.
CCN(c1ccccc1)c1nnc(NC(=O)Nc2ccc(C)cc2)s1	.	10.5%	.	.	.	.
Cc1c(Cl)ccc2c(C(N)=O)cc(-c3ccccn3)nc12	-6.6%	-14.8%	3.6%	-1.7	10.2	11.7%
O=[N+]([O-])c1ccc(O)c(NC(=S)Nc2ccccc2)c1	26.7µM*	?	-4.8%	1.2	8.3	?
COc1cccc(-c2nc(S(=O)(=O)c3ccccc3)c(NCc3ccccc3)o2)c1	.	0.5%	.	.	.	.
CN(CCC(=O)Nc1ccc(Cl)cc1)Cc1ccccc1	-9.5%	20.7%	.	-75.7*	27.9	0.3%
Cc1ccc(NC(=O)Cn2nnc(C(=O)NCCc3ccccc3)c2N)c(C)c1	5.97µM*	?	.	14.4	1.5	-3.6%
Cc1ccc(NC(=O)c2cccc(C(=O)Nc3ccc(C)cc3C(=O)O)c2)c(C(=O)O)c1	21.2µM*	-2.8%	.	1.4	4.0	8.3%
CSc1cccc(NC(=O)C2CCN(S(=O)(=O)c3ccc4c(c3)CCCN4C(=O)C3CCC3)CC2)c1	.	9.2%	.	.	.	.
COc1ccc2[nH]c(=O)c(CN(C(=O)c3cccnc3)c3cccc(C)c3)cc2c1	23.8µM*	?	2.7%	10.2	8.1	-0.2%
CN(C)S(=O)(=O)c1ccc2c(c1)N(CC(=O)N1CCN(c3ccccc3F)CC1)CCS2	.	12.9%	.	.	.	.
COc1cc(SC#N)ccc1N=Cc1c(C)[nH]n(-c2cccc3ccccc23)c1=O	?	?	10.7%	2.7	-2.6	?
N#Cc1ccccc1CSC1=NCCS1	-0.9%	9.6%	-3.7%	2.4	-18.3	9.0%
COc1ccc(C2Nc3cccc4cccc(c34)N2)cc1	29.9µM*	-19.0%	-2.7%	6.8	-3.2	14.9%
O=c1nc(SCc2ccc(Cl)cc2)nc(-c2ccccc2)[nH]1	?	-11.3%	3.5%	-0.1	11.5	3.6%
CCC(C)C(NC(=O)C(Cc1ccc(O)cc1)NC(=O)C(N)C(C)C)C(=O)NC(Cc1cnc[nH]1)C(=O)N1CCCC1C(=O)NC(Cc1ccccc1)C(=O)O (centres undefined)	.	-7.5%	18.1%	.	.	.
O=C1CC(c2ccccc2)(c2ccccc2)c2ccccc21	-6.6%	-2.3%	.	-102.7*	-95.1*	.
Cc1cccc(CN2CCC(C(=O)Nc3cccc(-c4cccc(F)c4)c3)CC2)n1	1.4%	12.6%	.	-93.7*	-73.7*	1.2%
CCOc1ccc(/C=C2/SC(=O)NC2=S)cc1	?	-12.8%	-19.0%	-93.7*	-16.1	?
O=C(O)c1ccc(/C=N/NC(=O)c2ccc(CN3c4cccc5cccc(c45)S3(=O)=O)cc2)cc1	33.6µM*	-2.5%	5.2%	-22.7	-7.7	12.1%
O=C1/C(=C/c2ccccn2)SC(=S)N1Nc1ncc(C(F)(F)F)cc1Cl	?	28.2µM*	.	-33.9	-8.0	.
SMILES	PLK1 PBD block	VDR inh	CBFb-RUNX1 inh	KCNH2 3.1 inh	hERG WT inh	MBNL1 CUG block
COc1cccc(CNC(=O)CCC2CCCN(C(=O)CCn3cncn3)C2)c1 (centres undefined)	-2.7%	-3.4%	3.7%	-94.3*	2.9	-4.7%
CCCNC(=O)c1ccc(N2CCC3(CC2)CC(c2ccccc2)=NO3)c(NC(=O)c2cccc(OC)c2)c1	26.7µM*	-24.8%	.	-96.5*	-91.5*	22.4%
CCc1ccccc1N(CC)C(=O)c1c(C)oc2ncnc(N3CCOCC3)c12	.	15.2%	.	.	.	.
COc1ccc(C[C@H]2CN3C(=NC[C@@H]3Cc3ccccc3)N2CCNC(=O)CCC2CCCCC2)cc1	-17.2%	3.1%	4.9%	?	-144.5*	-5.3%
CCCc1nnc(NC(=O)CS(=O)(=O)c2ccccc2)s1	-29.1%	-9.1%	.	3.9	3.2	-4.9%
CSCC[C@H](NC(=O)[C@H](CC(C)C)NC(=O)CNC(=O)[C@H](Cc1ccc(O)cc1)NC(=O)[C@H](Cc1ccccc1)NC(=O)[C@H](CCCCN)NC(=O)[C@H](CC(N)=O)NC(=O)[C@@H]1CCCN1C(=O)[C@H](CC(=O)O)NC(=O)[C@H](C)NC(=O)[C@@H]1CCC(=O)N1)C(N)=O	.	-2.7%	15.9%	.	.	.
CC1CCCC(C)N1S(=O)(=O)c1ccc(Cl)cc1 (centres undefined)	-7.1%	9.7%	.	-17.4	-2.7	3.0%
COc1cc(NS(=O)(=O)c2ccc(NC(=S)NC(=O)/C=C/c3ccc(OC)c(OC)c3)cc2)ncn1	13.4µM*	-27.8%	-4.7%	12.7	8.9	0.4%
O=S(=O)(c1ccc(NC(=S)NC2CC2)cc1)N1CCOCC1	?	-4.9%	-4.5%	-1.0	-6.0	-2.6%
COc1ccc(CNc2ncncc2-c2cccnc2)c(OC)c1	.	-9.7%	.	.	.	.
CCN(CC)CCC(=O)N1c2ccccc2Sc2ccc(Cl)cc21	3.2%	50.1µM*!	.	-0.5	40.3	.
COc1ccc(CCNC(=O)c2cc3c(=O)[nH]c4ccc(C)cc4c3s2)cc1OC	.	-21.1%	.	.	.	.
O=C(CN1CCCCC1)Nc1ccc(S(=O)(=O)N2CCCCCC2)cc1	-1.1%	-5.5%	4.1%	-83.1*	55.1	-24.2%
N=c1c(C(=O)NC2CCCC2)cc2c(=O)n3ccccc3nc2n1CC1CCCO1 (centres undefined)	-0.4%	-1.2%	.	-37.7	-21.5	?
Cc1ccccc1OCC(=O)N/N=C/c1ccc(N2CCOCC2)o1	?	39.8µM*	.	-6.0	-37.9	7.1%
COc1ccc(NC(=O)CN2CCN(CC(=O)Nc3ccc(F)cc3)CC2)cc1Cl	-0.7%	-26.6%	.	-91.2*	1.7	-4.6%
CCCCn1cnc2cc(NCc3ccccc3Cl)ccc21	.	-13.8%	.	.	.	.
O=C1CC(c2ccc3c(c2)OCCO3)Oc2ccccc21 (centres undefined)	8.44µM*	-13.9%	.	-10.6	3.2	0.7%

Assay outcomes (PubChem)
